Assay results: PubChem BioAssay AID624037 (The Scripps Research Institute Molecular Screening Center, 2012)
The whole screen tested about 360,000 compounds, of which about 700 (0.19%) were called active.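 How the source made its calls: active means activation above the run's mean over test compounds plus 3 SD (cut at about 23% in these data); inactive means the rest.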 This excerpt belongs to a sample that is enriched for actives.

These compounds were tested against Muscarinic acetylcholine receptor M5 (Homo sapiens) (UniProt P08912) (assay: CHRM5 activators raising intracellular calcium – CHO-K1 cells, Fluo-8 calcium fluorescence, primary screen (AID 624037;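 further: signal is peak over basal fluorescence ratio across the kinetic read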)). Details: CHO-K1 hM5 cells, at 3 µM, active compounds read high, 0% DMSO wells, 100% maximal acetylcholine response.
Sequence of Muscarinic acetylcholine receptor M5 (Homo sapiens) (P08912 whole entry, looked up): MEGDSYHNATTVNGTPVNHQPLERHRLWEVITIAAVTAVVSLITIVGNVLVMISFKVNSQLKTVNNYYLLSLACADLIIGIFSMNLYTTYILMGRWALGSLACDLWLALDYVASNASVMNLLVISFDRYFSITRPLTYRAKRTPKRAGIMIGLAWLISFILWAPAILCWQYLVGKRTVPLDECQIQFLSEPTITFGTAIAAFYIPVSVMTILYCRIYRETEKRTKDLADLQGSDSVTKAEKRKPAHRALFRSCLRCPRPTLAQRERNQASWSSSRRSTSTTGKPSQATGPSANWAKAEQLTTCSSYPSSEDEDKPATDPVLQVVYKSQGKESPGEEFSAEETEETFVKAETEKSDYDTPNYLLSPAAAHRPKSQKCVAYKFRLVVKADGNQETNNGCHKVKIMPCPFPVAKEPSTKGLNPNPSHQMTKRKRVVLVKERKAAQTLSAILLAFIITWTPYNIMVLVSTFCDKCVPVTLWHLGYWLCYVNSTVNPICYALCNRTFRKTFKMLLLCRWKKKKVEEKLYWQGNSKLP

activation, active:
Cc1cc2nc3c(=O)n(Cc4ccccc4)c(=O)[nH]c3nc2cc1N 86.1%, N#CC1(Nc2ccc3c4c(cccc24)CC3)CCCCC1 37.2%, Cc1nc(C(=O)NCc2ccccc2)sc1C1(C)CC(c2cccnc2)=NO1 (stereo unspecified) 25.4%, O=C(/C=C(O)/C=C/c1ccc(O)cc1)/C=C/c1ccc(O)cc1 156%, c1ccc(C(=NNc2nc3ccccc3s2)c2ccccn2)cc1 58.8%, CC(C[N+](C)(C)C)OC(N)=O (stereo unspecified) 96.3%

activation, inactive:
CC(C)[C@H](NC(=O)N1CC(=O)Nc2ccccc21)C(=O)N[C@@H](Cc1c[nH]c2ccccc12)C(=O)O 1.96%, CCOC(=O)c1sc(NC(=O)CSc2nc(C)cc(C(F)(F)F)n2)c(C#N)c1C -3.97%, COc1ccc(CCN2C(=O)c3[nH]nc(-c4ccccc4O)c3C2c2ccc(C)cc2)cc1OC (stereo unspecified) -2.41%, Cc1cc(OCC(=O)N(C)c2c(N)n(Cc3ccccc3)c(=O)[nH]c2=O)c(C(C)C)cc1Cl -1.72%, CC/C(=N\NC(=O)c1c(C)nc2ccccn12)c1ccc(Cl)cc1 -4.55%, CCN(CC)c1ccc(NC(=O)CN2C(=O)NC3(CCc4ccccc43)C2=O)cc1 (stereo unspecified) 2.57%, O=C(Cn1nc(Cc2cccnc2)c2ccccc2c1=O)NCC1COc2ccccc2O1 (stereo unspecified) 1.51%, CCNC(=O)C1(C)CCCN(Cc2noc(-c3ccccc3OC)n2)C1 (stereo unspecified) 1.13%, CCN(CC)CCCNC(=O)c1ccc2c(=O)n(Cc3ccc4c(c3)OCO4)c(=S)[nH]c2c1 -16.7%, O=C(NCCN=C1NS(=O)(=O)c2ccccc21)c1ccc(S(=O)(=O)N2CCOCC2)cc1 -1.87%, N#CC1(Nc2ccc(-c3ccc(Cl)cc3)cc2)CCCC1 -3.18%, O=c1[nH]oc(O)c1-c1ncc(C(F)(F)F)cc1Cl -1.47%, O=C(O)c1ccn(COc2ccc(Br)cc2)n1 -0.71%, CC(C)C[C@H]1CNC(=S)N1C[C@H]1CCCN1C[C@H](Cc1ccc(O)cc1)N1C[C@H](Cc2ccc(O)cc2)N(CC2CCCCC2)C1=S -1.54%, Cc1nccn1CCCNC(=O)CC1C(=O)NCCN1Cc1ccc(Cl)c(F)c1 (stereo unspecified) -2.66%, COc1ccc(NC(=S)NCc2cccs2)c(OC)c1 -3.29%, CNC(=O)C1CN(C(=O)c2cccc(S(=O)(=O)N3CCc4ccccc43)c2)c2ccccc2O1 (stereo unspecified) 2.34%, CC(C)CCN1CCN(Cc2cn[nH]c2C2CCCCC2)CC1CCO (stereo unspecified) -10.3%, Cc1ccccc1N/C(SCc1ccc(Cl)cc1)=C(/C#N)C(N)=O -7.05%, O=C(CCN1C(=O)[C@H]2CC=CC[C@H]2C1=O)NCc1nc(-c2ccccc2)no1 0.28%, Cn1c(=O)[nH]c(=O)c2c1[nH]c(=S)n2Cc1ccccc1 -2.82%, CC(=O)NCC(=O)N(Cc1ccco1)C1(C(=O)NC2CCCC2)CCCCC1 -0.72%, CN(C)c1cc(N)c2ccccc2n1 (tested in a mixture with another compound) -6.58%, O=C(NCCSc1ncc(-c2ccccc2)[nH]1)c1ccco1 -1.14%, Cc1ccccc1C(=O)NCCN=C1NS(=O)(=O)c2ccccc21 -1.12%, CC1(C)OC(=O)C2=C(CC(c3ccccc3)OC2CCc2ccccc2)O1 (stereo unspecified) -0.45%, C[C@@H]1CN([C@H](C)CO)S(=O)(=O)c2ccc(C#CC3CCCCC3)cc2O[C@H]1CN(C)C(=O)Cc1ccncc1 1.87%, COc1ccc(OCCCn2cccc2/C=C2/C(=N)N3OC(C)=CC3=NC2=O)cc1 0.09%, Cc1ccc(O)c(/C=N/NC(=O)COc2ccc3c(C)cc(=O)oc3c2)c1 -0.84%, Clc1ccc(C2=CSC3=Nc4cccc5cccc(c45)N23)cc1 -0.82%, CCn1cc(C(=O)NCC2COc3ccccc3O2)c2cc(OC)c(OC)cc2c1=O (stereo unspecified) 1.23%, Cc1ccc(S(=O)(=O)N2CCCC2CO)cc1 (stereo unspecified) 1.95%, O=C(Cn1nc(Cc2cccnc2)c2ccccc2c1=O)NCC1CCCO1 (stereo unspecified) 1.65%, COc1cccc(CNc2nc3cc(-c4csc5ccccc45)sc3c(=O)n2C)c1 -0.3%, CN(C)/C=C/C(=O)c1cnc2sccn2c1=O -2.29%, CN(Cc1ccccc1)C(=O)COC(=O)/C=C/c1ccc2c(c1)OCO2 0.5%, Cc1cc(C)c2c(c1)cc(C)c1nnc(SCC(=O)Nc3cc(C)on3)n12 3.15%, Cc1cc(C(=O)NNC(=S)Nc2ccccc2C)cs1 -0.42%, CC(NC(=O)c1ccco1)c1ccc2c(c1)OCO2 (stereo unspecified) -1.73%, COc1ccc(NS(=O)(=O)c2ccc(C)c(C(=O)NNC(=O)c3csc(N4CCOCC4)n3)c2)cc1 -2.51%
